The values that follow come from article PMC5540273 (PLoS ONE, 2017).

Structures are written as SMILES.

Among the test systems are ADCK4; AKT1; AKT2; AKT3; ALK; ANKK1; AURKA; AURKB; AURKC; AXL; BLK; BMPR1A; BMPR1B; BMPR2.
Details in all cases: concentration: 1 μM,replicates: in singlicate; n = 1
The subject of a further assay is T1, AMPK-alpha1.
T1 construct: gene PRKAA1

The subject of a further assay is T2, AMPK-alpha2.
T2 construct: gene PRKAA2

The next assay relates to T3, ARK5.
T3 construct: gene NUAK1

The test system of the next assay is T4, ASK1.
T4 construct: gene MAP3K5

Another assay deals with T5, ASK2.
T5 construct: gene MAP3K6

Another assay deals with T6, BIKE.
T6 construct: gene BMP2K
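Also: KINOMEscan kinase panel screen.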

Turning to `CC(C)c1nc(-c2cccc(NS(=O)(=O)c3ccccc3)c2)c(-c2ccnc(Nc3ccc4c(c3)CN(C)CC4)n2)s1` [GSK1649598], the “%Inh” value amounted to 97.4% in the assay on ADCK4; 0% with AKT1; 4% in the assay with AKT2; 0% with AKT3; 0% with ALK; 82% with AMPK-alpha1. In addition, the “%Inh” value is 94.5% in the assay on AMPK-alpha2; 42% in the assay on ANKK1; 6% with ARK5; 0% in the assay with ASK1; 4% in the assay with ASK2; 23% in the assay with AURKA. For the same compound, the “%Inh” value is given as 52% in the assay on AURKB; 55% in the assay with AURKC; 68% in the assay with AXL; 0% with BIKE; 99.6% in the assay with BLK; 81% in the assay on BMPR1A. The “%Inh” value is recorded as 99.9% in the assay with BMPR1B and 9% in the assay with BMPR2.
As to `O=C(NOCC1CC1)c1cc(Br)c(F)c(F)c1Nc1ccc(I)cc1Cl`, the “%Inh” value in the assay on ADCK4 is 0%; with AKT1, 0%; in the assay with AKT2 it was 0%; with AKT3, 0%; in the assay on ALK, 0%; with AMPK-alpha1, 4%. Also, the “%Inh” value stood at 0% in the assay on AMPK-alpha2; 0% in the assay on ANKK1; 12% in the assay with ARK5; 0% in the assay with ASK1; 0% in the assay on ASK2; 0% in the assay on AURKA. Further, the “%Inh” value in the assay with AURKB is 1%; with AURKC it was 0%; in the assay with AXL it was 2%; in the assay on BIKE, 0%; in the assay on BLK it was 0%; with BMPR1A it was 0%. Moreover, the “%Inh” value with BMPR1B and in the assay with BMPR2 was 0% in each case.
Take `COc1cc(Nc2nccc(N3CCC(NC(=O)c4cccc(C#N)c4)C3)n2)cc(OC)c1OC` (stereo not shown) [GSK1379751]: the “%Inh” value with ADCK4 is given as 50%; in the assay with AKT1 it was 0%; in the assay with AKT2, 0%; with AKT3, 0%; in the assay on ALK, 14%; with AMPK-alpha1, 0%. For the same compound, the “%Inh” value is recorded as 0% with AMPK-alpha2; 24% in the assay on ANKK1; 26% with ARK5; 0% in the assay with ASK1; 0% in the assay on ASK2; 68% in the assay with AURKA. Further, the “%Inh” value in the assay with AURKB worked out at 36%; with AURKC, 56%; in the assay with AXL, 22%; with BIKE, 90%; in the assay on BLK it was 0%; in the assay with BMPR1A, 0%. For the same compound, the results for the “%Inh” value with BMPR1B and with BMPR2 were 2% and 11%, respectively.
`C[C@@H]1CNc2c(sc3ccc4nc(-c5ccc(O)cc5)ccc4c23)C(=O)N1`: the “%Inh” value is given as 10% in the assay on ADCK4; 0% in the assay with AKT1; 0% with AKT2; 0% in the assay on AKT3; 16% in the assay on ALK; 30% with AMPK-alpha1. Further, the “%Inh” value was 0% in the assay on AMPK-alpha2; 0% with ANKK1; 0% in the assay with ARK5; 91% with ASK1; 0% in the assay with ASK2; 42% with AURKA. Besides, the “%Inh” value in the assay with AURKB was determined as 24%; in the assay on AURKC, 0%; with AXL it was 87%; in the assay on BIKE, 0%; in the assay on BLK, 0%; with BMPR1A, 27%. The entries for the “%Inh” value with BMPR1B and with BMPR2 were 0% and 7%, respectively.
Take `Cl.Cl.NC[C@H](CC1CCCCC1)NC(=O)c1ccc(-c2ccnc3[nH]ccc23)s1` [GSK1581428]: the “%Inh” value is given as 2% in the assay on ADCK4; 94.1% in the assay with AKT1; 93.4% in the assay with AKT2; 98.1% in the assay with AKT3; 37% in the assay on ALK; 77% in the assay with AMPK-alpha1. For the same compound, the “%Inh” value in the assay on AMPK-alpha2 turned out to be 72%; in the assay with ANKK1, 0%; with ARK5, 89%; in the assay on ASK1, 0%; in the assay on ASK2, 26%; in the assay on AURKA, 93.8%. For the same compound, the “%Inh” value with AURKB was found to be 96.8%; in the assay on AURKC, 73%; with AXL, 96.3%; in the assay on BIKE, 99.1%; with BLK it was 0%; in the assay on BMPR1A it was 8%. For the same compound, the “%Inh” value in the assay on BMPR1B is listed as 23%; in the assay on BMPR2, 1%.
With `Cl.Nc1n[nH]c2cc(-c3ccccn3)ccc12` [GSK2189892], the “%Inh” value in the assay with ADCK4 was found to be 17%; with AKT1, 0%; in the assay on AKT2, 0%; in the assay with AKT3, 0%; with ALK, 16%; in the assay with AMPK-alpha1 it was 0%. For the same compound, the “%Inh” value with AMPK-alpha2 was determined as 1%; in the assay on ANKK1, 0%; in the assay on ARK5, 0%; with ASK1 it was 0%; with ASK2, 0%; in the assay on AURKA, 0%. Besides, the “%Inh” value is reported as 8% with AURKB; 0% in the assay with AURKC; 0% in the assay with AXL; 32% with BIKE; 22% in the assay on BLK; 0% in the assay on BMPR1A. Further, the “%Inh” value in the assay with BMPR1B and in the assay on BMPR2 was 0% throughout.
With `COc1cccc(OC)c1C(=O)Nc1cccc(-c2nn3ccccc3c2-c2ccnc(Nc3cccc(F)c3)n2)c1` [GSK361065], the “%Inh” value with ADCK4 is 0%; in the assay with AKT1 it was 4%; in the assay on AKT2 it was 0%; with AKT3 it was 0%; in the assay with ALK, 0%; in the assay with AMPK-alpha1, 25%. For the same compound, the “%Inh” value in the assay with AMPK-alpha2 was found to be 4%; with ANKK1, 93.2%; in the assay on ARK5, 0%; in the assay with ASK1 it was 22%; in the assay on ASK2, 0%; in the assay with AURKA it was 32%. Further, the “%Inh” value in the assay on AURKB was 0%; in the assay on AURKC, 70%; in the assay on AXL, 30%; in the assay with BIKE, 0%; with BLK, 41%; in the assay on BMPR1A, 9%. In addition, the “%Inh” value in the assay on BMPR1B came out at 21%; in the assay with BMPR2, 0%.
On to `Cc1nnc(-c2ccc3occ(-c4ccc(S(C)=O)cc4)c3n2)o1` (stereo not shown), for which the “%Inh” value in the assay on ADCK4 came out at 0%; with AKT1, 0%; in the assay with AKT2, 17%; with AKT3, 0%; in the assay on ALK, 0%; in the assay with AMPK-alpha1 it was 0%. Moreover, the “%Inh” value is recorded as 0% in the assay with AMPK-alpha2; 0% in the assay with ANKK1; 10% in the assay with ARK5; 0% in the assay with ASK1; 0% with ASK2; 0% with AURKA. In addition, the “%Inh” value in the assay with AURKB, in the assay with AURKC, with AXL, in the assay with BIKE, in the assay on BLK and with BMPR1A was 0% in each case. Besides, the “%Inh” value in the assay with BMPR1B and in the assay with BMPR2 was 0% each time.
For `N#Cc1cccc(C(=O)NC2CCN(c3ccnc(Nc4ccc(F)cc4)n3)C2)c1` (stereo not shown) [GSK1379708], the “%Inh” value in the assay on ADCK4 was 20%; in the assay on AKT1, 0%; in the assay on AKT2 it was 0%; in the assay on AKT3, 0%; in the assay with ALK, 26%; in the assay with AMPK-alpha1 it was 16%. Moreover, the “%Inh” value with AMPK-alpha2, with ANKK1, in the assay with ARK5, with ASK1, with ASK2 and in the assay on AURKA was 0% each time. Moreover, the “%Inh” value with AURKB is given as 0%; in the assay with AURKC it was 33%; with AXL it was 20%; with BIKE it was 22%; in the assay on BLK, 32%; with BMPR1A it was 0%. Besides, the “%Inh” value with BMPR1B and with BMPR2 was 0% in each case.
In the case of `COc1cccc(CNC(=O)NC2CCN(c3ccnc(Nc4cc(OC)c(OC)c(OC)c4)n3)C2)c1` (stereo not shown) [GSK1379765], the “%Inh” value in the assay on ADCK4 came to 92.3%; in the assay on AKT1, 0%; in the assay on AKT2, 17%; in the assay on AKT3, 0%; with ALK, 72%; with AMPK-alpha1, 0%. The “%Inh” value with AMPK-alpha2 is 2%; in the assay with ANKK1, 42%; in the assay with ARK5 it was 45%; in the assay on ASK1 it was 7%; with ASK2 it was 0%; in the assay on AURKA, 85%. Also, the “%Inh” value is reported as 91.4% in the assay on AURKB; 79% with AURKC; 30% in the assay on AXL; 53% with BIKE; 9% in the assay on BLK; 0% with BMPR1A. Further, the “%Inh” value was 0% in the assay on BMPR1B and 23% with BMPR2.
Regarding `COc1cc2nccc(Nc3ccc(Oc4ccccc4)cc3)c2cc1OC.Cl` [GI261656], the “%Inh” value in the assay with ADCK4 is given as 40%; in the assay on AKT1 it was 0%; with AKT2 it was 0%; in the assay on AKT3, 0%; in the assay on ALK, 4%; with AMPK-alpha1, 0%. The “%Inh” value is given as 0% in the assay on AMPK-alpha2; 0% with ANKK1; 7% in the assay with ARK5; 0% with ASK1; 0% in the assay on ASK2; 22% with AURKA. Moreover, the “%Inh” value in the assay on AURKB was 17%; in the assay with AURKC, 0%; in the assay with AXL, 10%; in the assay on BIKE, 6%; in the assay on BLK, 99.2%; in the assay on BMPR1A, 0%. The figures for the “%Inh” value in the assay with BMPR1B and with BMPR2 were 0% and 7%, respectively.
